According to PubChem BioAssay (NCATS):
“And” between values parts separate entries of the source, which are not always exact repeats. Equal values may be shown once. Results filed as inconclusive are left out. Some structures have more than one record in an assay (separate samples or runs), and their calls can disagree. The source made the active and inactive calls. Unless noted, calls come from the whole dose curve; as a rule, active = well fitted curve in either direction with a large enough effect (not every such curve was filed as active); inconclusive = small, poorly fitted or top-dose-only effect, or another doubt; inactive = flat fitted curve, though single readings scatter.

Key:
[1] = AP1 Signaling Pathway (AID 357); conditions: ME-180 AP-1-bla reporter, EGF-induced, beta-lactamase ratio, 5 h;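 note: ME-180 reporter cells stimulated with EGF at its EC50 level; % is set by controls: 0 for no effect and ±100 for the full control effect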
Procedure, shortened: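 Beta-lactamase reporter under AP-1 response element, ME-180 background. Stimulus: EC50 EGF. Compound exposure 5 h, 37 °C. Detection: CCF4, 2.5 h RT, 460/530 nm. Values: AC50 from titration.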

[2] = biological target: Cytochrome P450 1A2 (Homo sapiens) (UniProt P05177); experiment: p450-cyp1a2 (AID 410; calls by dose curve; note: potency is the fitted concentration of half-maximal effect;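 for activity change, negative = inhibition: -100% = full effect of reference inhibitor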); conditions: recombinant CYP1A2, luciferin-ME demethylation, luminescence; series mostly up to 57 µM
Chain of Cytochrome P450 1A2 (Homo sapiens) (P05177 whole entry, looked up): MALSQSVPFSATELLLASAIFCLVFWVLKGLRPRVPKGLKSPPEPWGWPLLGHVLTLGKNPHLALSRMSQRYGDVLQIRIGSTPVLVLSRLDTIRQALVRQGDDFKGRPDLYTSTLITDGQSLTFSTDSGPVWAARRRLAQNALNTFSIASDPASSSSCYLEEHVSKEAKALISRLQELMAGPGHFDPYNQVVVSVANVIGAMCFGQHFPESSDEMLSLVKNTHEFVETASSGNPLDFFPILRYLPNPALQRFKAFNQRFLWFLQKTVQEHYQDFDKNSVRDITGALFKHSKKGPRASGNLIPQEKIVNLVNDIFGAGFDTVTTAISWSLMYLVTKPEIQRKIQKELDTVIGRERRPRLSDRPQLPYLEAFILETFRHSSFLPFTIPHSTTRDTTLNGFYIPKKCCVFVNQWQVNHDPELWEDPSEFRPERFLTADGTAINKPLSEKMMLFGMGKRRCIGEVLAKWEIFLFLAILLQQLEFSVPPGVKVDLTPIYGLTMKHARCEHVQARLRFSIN
Procedure, shortened: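 Read-out is luminescence from luciferin produced by CYP1A2 demethylation of Luciferin-ME (100uM, at Km). Detection reagent stopped the 60 min NADPH-dependent reaction; signals were normalized to 57 uM furafylline.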

[3] = NFAT Signaling Pathway (AID 444); conditions: Jurkat NFAT-bla M1, carbachol, beta-lactamase ratio, 5 h;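 note: carbachol stimulus at about its EC50 of 1 µM final; % is set by controls: 0 for no effect and ±100 for the full control effect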
Procedure, shortened: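 Read-out: CCF4 FRET ratio (460 nm/530 nm) after 1 h RT dye loading, used for %activity and AC50 from titration series. Cells: Jurkat NFAT-β-lactamase/M1 line, treated with compound plus 1 uM carbachol for 5 h, 37 °C.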

[4] = Stat Signaling Pathway (AID 446); conditions: ME-180 (cervical carcinoma) SIE beta-lactamase reporter, IL-6 stimulated, 5 h;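 note: ME-180 cervical cancer cells given 40 pM IL-6 alongside compound; SIE-controlled beta-lactamase reporter measured as 460/530 nm FRET emission ratio; % is set by controls: 0 for no effect and ±100 for the full control effect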
Procedure, shortened: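 Emission at 460 and 530 nm (excitation 405 nm) reports SIE-controlled beta-lactamase in ME-180 cells. Cells received compound with 40 pM IL-6 for 5 hrs at 37 C; data scaled between 300 pM IL-6 and 125 nM JAK-inhibitor controls.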

SMILES	activity change, negative = inhibition ([1]; at 38 µM (top of the series))	Potency [2]	activity change, negative = inhibition ([3]; at 38 µM (top of the series))	activity, negative = inhibition ([4]; at 38 µM (top of the series))	activity change, negative = inhibition ([1]; at 17.2 µM (top of the series))	activity change, negative = inhibition ([3]; at 17.2 µM (top of the series))	activity, negative = inhibition ([4]; at 17.2 µM (top of the series))
CCCN1CCC[C@H](c2cccc(O)c2)C1	-0.74% (inactive) and -8.16% (inactive)	inactive	-6.4% (inactive) and -13.2% (inactive)	0.0297% (inactive) and 5.34% (inactive)	–	–	–
O=c1cccc2n1CC1CNC[C@H]2C1	–	inactive and 31.6 µM (active)	–	–	-4.28% (inactive)	-12.9% (inactive)	6.88% (inactive)
CCCN1CCO[C@@H]2c3cc(O)ccc3OC[C@H]21	-14.2% (inactive) and 2.45% (inactive)	–	8.87% (inactive) and 8.95% (inactive)	12% (inactive) and -17.6% (inactive)	–	–	–
Clc1cnc(Oc2ccc(Oc3ncc(Cl)cc3Cl)cc2)c(Cl)c1	8.39% (inactive)	inactive	–	1.75% (inactive)	–	–	–
NCCc1c[nH]c2ccc(O)cc12	7.62% (inactive)	7.94 µM (active) and 2 µM (active)	4.18% (inactive)	-13.2% (inactive)	7.63% (inactive)	-8.4% (inactive)	-0.625% (inactive)
O=C(O)CC[N+](=O)[O-]	-8.61% (inactive)	inactive	10% (inactive)	1.14% (inactive)	–	–	–
CCCCc1ccc(C(=O)O)nc1	-6.7% (inactive)	31.6 µM (active) and inactive	6.08% (inactive)	9.55% (inactive)	-4.11% (inactive)	-0.081% (inactive)	6.81% (inactive)
NCCc1c[nH]c2ccccc12	-5.53% (inactive)	3.16 µM (active)	-3.55% (inactive)	-11.1% (inactive)	–	–	–
C#CCOC(=O)C1=CCCN(C)C1	16.6% (inactive)	–	44.2% [activator] (active)	14.7% (inactive)	–	–	–
C[C@@H]1O[C@H](C[N+](C)(C)C)C[C@H]1O	15.5% (inactive)	–	–	–	–	–	–
CNCCc1c[nH]c2ccc(O)cc12	7.75% (inactive)	inactive	12.8% (inactive)	-2.52% (inactive)	–	–	–
CC(C)Oc1cccnc1N(C)C1CCN(Cc2ccccc2)CC1	2.27% (inactive)	inactive	–	–	–	–	–
CC[C@@]1(O)C(=O)OCc2c1cc1n(c2=O)Cc2cc3ccccc3nc2-1	-97.5% (active)	7.94 µM (active) and 2.51 µM (active) and 1.58 µM (active)	-97% (active)	42.7% (active)	-111% (active)	-85.5% (active)	-95.6% (active)
c1ccc2sc(C3(N4CCCCC4)CCCCC3)cc2c1	-1.54% (inactive)	inactive	–	-24.8% (inactive)	–	–	–
